Shown are actives, neighbours in structure and some others; about 4% of the full set was active somewhere.
CF NFkB inh – inhibitors of PAF-induced NF-kB signaling, primary screen, cell-based, GFP fluorescence, uHTS | KKLEB NF-kB-GFP reporter, GFP fluorescence overnight | AID 588850, 2011 | hit rate 0.86% among 360,000 | inhibition, % at 5 µM;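 active = at least 50% inhibition at 5 µM, scaled per plate between neutral and stimulator controls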;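 also: PAF is a Pseudomonas aeruginosa culture filtrate used as stimulus; plate controls were PAF-stimulated DMSO wells for no effect and unstimulated DMSO wells for full effect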
TROY signal inh – inhibitors of TROY-driven NF-kB signaling, primary screen, Q293 LMP1-TROYcd cells, NF-kB luciferase, uHTS | Q293 LMP1-TROYcd NF-kB luciferase reporter, 4 h | inhibition, % at 10 µM | hit rate 0.98% among 360,000;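 active = compounds whose plate-normalised and pattern-corrected inhibition of the luciferase reporter signal at the single screening dose is 50% or more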
TWEAK Fn14 block – inhibitors of TWEAK-Fn14 signaling, primary screen, luciferase reporter cells, uHTS; TWEAK-stimulated Fn14 reporter cells, luciferase luminescence, 8 h; inhibition, % at 10 µM; hit rate 2% among 360,000; in the data active = inhibition above about 50%
KKLEB cytotox – cytotoxicity in KKLEB CF airway cells, primary screen, cytotoxicity control for CF NF-kB inhibitor project, cell-based, uHTS, fluorescence assay plates. KKLEB CF airway cells viability, ATPlite luminescence, overnight; hits give low values; cells stimulated with P. aeruginosa culture filtrate. activity change (cytotoxicity), % at 5 µM. hit rate 0.36% among 360,000. AID 602141, 2011;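 active = corrected activity change at or below -50% at 5 µM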
HIF-2a block – HIF-2a reporter inhibitors, primary screen, luminescence, 786-0 RCC cells | AID 624352, 2012 | 786-0 RCC cells HIF-2a reporter, luciferase luminescence, overnight | hit rate 0.72% among 360,000 | inhibition, % at 18.8 µM;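 active = inhibition of the luminescence signal of 40% or more relative to plate controls, in a single-dose primary screen at 18.75 µM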
Peg3 prom inh – Peg3 promoter-driven luciferase inhibitors, primary screen, cell-based, HeLa, luciferase luminescence. AID 588405, 2011. inhibition, % at 20 µM. hit rate 1.7% among 360,000. HeLa PEG-Prom luciferase reporter, overnight;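 active = inhibition of at least 50% at 20 µM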
An asterisk follows results filed as active.

SMILES	CF NFkB inh	TROY signal inh	TWEAK Fn14 block	KKLEB cytotox	HIF-2a block	Peg3 prom inh
COc1ccccc1C(=O)N(CCC1CCCN1C)c1nc2ccccc2s1 (configuration not stated)	-2	89*	101*	-16	15	-30
COCC(C)n1c(C)cc(C(=O)COC(=O)c2oc3ccccc3c2C)c1C (configuration not stated)	0	7	-6	8	-82	-72
C=CCn1c(C)cc(C(=O)CSc2nnc3c(Cl)cc(Cl)cn23)c1C	-6	17	26	-70*	-14	-6
O=C(NN=C(c1ccccc1)c1ccccn1)c1ccccc1	-21	-20	-8	8	8	47
O=[N+]([O-])c1cc([N+](=O)[O-])c2cc3ccccc3nc2c1	84*	33	93*	-2	15	92*
FC(F)(F)c1cccc(N2CCN(c3ccc4nnc(-c5ccccc5)n4n3)CC2)c1	-7	-9	-28	-4	-13	19
CN(C)C(=O)NC1c2ccccc2-c2ccccc21	1	-18	0	-6	8	1
Clc1ccc(-c2nc3ccc(Cl)cn3c2Cc2cccc(Cl)c2)cc1	4	14	2	8	-184	-79
Cc1cc(N2CCOCC2)ccc1/C=C1\SC(=O)N(C(C)C)C1=O	-22	26	49	-10	-252	-282
COc1cccc2c1C(=O)c1c(O)c3c(c(O)c1C2=O)C[C@@](O)(C(=O)CO)C[C@@H]3O[C@H]1C[C@H](N)[C@H](O)[C@H](C)O1	83*	5	87*	-52*	19	95*
O=C1c2ccccc2C(=O)c2[nH]c(=O)[nH]c21	96*	54*	45	-42	7	82*
CC(C)(C)c1ccc(C(=O)N2[C@H](COCc3ccccc3)C=CS2(=O)=O)cc1	13	13	4	-1	-9	-5
CC(C)N1CCc2c(sc(NC(=O)c3ccc(S(=O)(=O)N4CCc5ccccc54)cc3)c2C(N)=O)C1	-53	8	16	-1	8	98*
CC(C)OCCCn1c(SCC(=O)N2CCc3ccccc32)nc2ccccc2c1=O	5	24	91*	-10	13	23
COc1ccc(Nc2nc(N)c([N+](=O)[O-])c(N3CCOCC3)n2)cc1	6	21	10	-7	-16	13
CC(=O)CC(=O)Nc1ncc(C(F)(F)F)cc1Cl	-15	10	35	6	8	2
Cc1nc(Cl)c(C(=O)NCc2ccccc2)c(C)c1Cl	-6	11	-8	-4	-6	1
O=C(Nc1ccccn1)c1ccc(C(=O)c2ccccc2)cc1	9	-37	15	-18	-209	-350
CC(=O)Nc1ccc(NC2=C/C(=N/S(=O)(=O)c3cccs3)c3ccccc3C2=O)cc1	81*	67*	99*	-32	18	15
COc1cccc(C(=O)N/N=C(/CCC(=O)O)c2ccccc2)c1	10	-84	-12	2	-17	-15
Cc1ccc2c(c1)Cc1nc3ccccc3nc1-2	-91	-36	70*	-12	-9	-12
CCOC(=O)C1CCN(c2cc(C)nc3cc(-c4cccc(F)c4)nn23)CC1	1	32	14	0	-3	-3
COc1ccc(-c2sc3ccc(N4CCOCC4)cc3c2C#CC(C)(C)O)cc1	17	2	-68	-6	2	-5
COc1cc(/C=C2\SC(N)=NC2=O)ccc1O	73*	39	100*	-16	31	16
O=C(Nc1cccnc1)C1COc2ccccc2O1 (configuration not stated)	-5	-12	6	7	-11	-22
SMILES	CF NFkB inh	TROY signal inh	TWEAK Fn14 block	KKLEB cytotox	HIF-2a block	Peg3 prom inh
CC(NC(=O)c1cc(F)c(F)cc1Cl)c1ccncc1 (configuration not stated)	11	-5	-3	-6	12	8
O=[N+]([O-])c1ccc(CSc2nnc(SCc3ccc(Cl)cc3)s2)cc1	0	9	-24	12	-9	2
O=C(CN1CCCN(Cc2ccc(F)cc2Cl)C1=O)NCc1ccccc1	-10	10	6	4	12	7
O=c1[nH]c2ccc(Cl)cc2c(-c2ccccc2)c1SC(=S)N1CCCCC1	19	2	77*	-9	30	27
CC(C)CN(C(=O)COC(=O)C12CC3CC(CC(C3)C1)C2)c1c(N)n(Cc2ccccc2)c(=O)[nH]c1=O	7	21	55*	-11	5	41
CC1(C)Cc2c(sc3c2C2=NCCN2C=N3)CS1	8	10	4	0	2	17
CCNc1nc(N)c(C(=O)c2ccc(Cl)s2)s1	55*	-53	4	6	-300	-260
Cc1ccc(NC(=O)C2CC(=O)N(Cc3ccccc3)C2)cc1S(=O)(=O)N1CCCCCC1 (configuration not stated)	0	61*	88*	1	30	33
O=C(Nc1ccc(F)cc1)Nc1nnc(-c2ccncc2)s1	85*	14	44	-48	-43	-13
COc1ccc(/C=C2\C(=O)N(c3c(Cl)cc(Cl)cc3Cl)N=C2NC(=O)c2cccc([N+](=O)[O-])c2)cc1	-15	-11	44	-1	45*	77*
O=C(Nc1ccc2nc3n(c(=O)c2c1)CCCC3)c1ccccc1F	-5	-11	-29	3	-154	-120
COc1cccc(C(=O)Nc2nc3ccccc3[nH]2)c1	-5	33	87*	-19	3	42
N/C(=N\OC(=O)c1ccc(Cl)cc1Cl)c1ccccc1	-21	63*	91*	-48	-69	-53
O=C(Nc1nnc(SCC(=O)N2CCOCC2)s1)c1ccccc1	1	73*	71*	2	-84	-93
CN(C)c1ccc(CC(=O)c2nc3ccccc3s2)cc1	0	76*	78*	1	-67	-137
CC(C)=CCc1c(O)ccc2c1OC(c1ccc(O)c(O)c1)CC2=O (configuration not stated)	34	42	75*	-3	12	35
Oc1c(C=Nc2ccccc2)sc2ccccc12	0	37	67*	-11	-267	-174

Bioassay records from PubChem BioAssay.
